The record followed here is PubChem BioAssay (NCATS).

In test [1] the target is Glutathione peroxidase 1 (Homo sapiens) (UniProt P07203). Description: Primary qHTS Assay for Inhibitors of Recombinant Selenoprotein Glutathione Peroxidase 1 (GPX1) (AID 1845191). Note: nearly all actives have a fitted effect of over 65% in size. The method in brief:
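GR-coupled readout: NADPH consumption tracked by fluorescence, ex 340/em 450 nm, at t=0 and after 15 min at RT. Final mix 10 nM GPX1, 1 mM GSH, 0.5 mM CHP, 0.5 mM NADPH, 100 nM GR, 0.01% BSA, following 30 min enzyme–compound preincubation.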
(qHTS replaces the single test concentration by a dilution series.)

Test [2] has as its target Phospholipid hydroperoxide glutathione peroxidase GPX4 (Homo sapiens) (UniProt P36969). Description: Primary qHTS Assay for Inhibitors of Recombinant Selenoprotein Glutathione Peroxidase 4 (GPX4) (AID 1845192). Note: nearly all actives have a fitted effect of over 65% in size. The method in brief: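 Steps: GPX4 plus compound, 30 min RT; add GR/GSH/NADPH master mix; start with cumene hydroperoxide; read 340/450 nm fluorescence at 0 and 15 min. Finals were 200 nM GPX4, 1 mM GSH, 0.5 mM CHP, 0.5 mM NADPH, 100 nM GR.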

Test [3] is described as follows: qHTS drug screen for cell cycle checkpoint inhibitors in PARPi-resistant BRCA-mutant ovarian cancer cell lines. (AID 1963452; calls by dose curve; note: potency is the fitted concentration of half-maximal effect). As to conditions: PEO1/OlaR viability, CellTiter-Glo luminescence, 96 h; for Z-AUC: stronger effect = lower value. The method in brief: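 PEO1, PEO4 and PEO1/OlaR ovarian cancer cells, 600 per well, exposed 96 h at 37C to a dilution series. Viability read by CellTiter-Glo luminescence, normalized to DMSO and empty wells; activity summarized as Z-AUC.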

The target in test [4] is Luciferin 4-monooxygenase (Photinus pyralis) (UniProt P08659). The experiment in a line: Primary firefly luciferase (FLuc) qHTS assay for identification of artifact compounds. (AID 1845220). Note: nearly all actives have a fitted effect of over 60% in size. The note with it: outcome: dose series up to 54.1 µM. In a few lines:
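Enzymatic FLuc inhibition assay: compounds pre-exposed to luciferin/ATP (10 uM each) for 15 min, then purified P. pyralis enzyme at 10 nM added. Read-out: luminescence at 5 min.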

A short description of test [5]: Primary fluorescence-based thiol-reactive (MSTI) qHTS assay for identification of artifact compounds. (AID 1845221).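 Note: series mostly up to about 54 µM; thiol-reactive compounds lower the probe fluorescence signal; nearly all actives have a fitted effect of over 65% in size.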 In a few lines:
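Reactivity toward the thiol probe MSTI (4 uM) is scored by fluorescence at Ex/Em 525/598 nm after 1 h at room temperature. Acetyl-MSTI and MSTI define the activity scale.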

Test [6] has as its system Nanoluciferase (engineered Oplophorus gracilirostris luciferase). The experiment in a line: Primary Nanoluciferase (NLuc) qHTS assay for identification of artifact compounds. (AID 1845222).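 Note: NLuc secreted into diluted conditioned medium of S16 cells; series mostly up to about 54 µM; 0% = DMSO and -100% = no enzyme.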 The method in brief:
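S16 cell supernatant NLuc, 1:55; cpds qHTS; 15 min RT dark; Nano-Glo substrate 1:100, 5 min; luminescence; Hill fit of % inhibition.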

[7] abbreviates: measured here: PEO1 parental Z-AUC.

Inconclusive results are not listed. Active and inactive are the calls of the source. Unless noted, calls come from the whole dose curve; as a rule, active = well fitted curve in the direction sought with a large enough effect; inconclusive = small, poorly fitted or top-dose-only effect, or another doubt; inactive = no such curve, though single readings can be large; an effect the other way counts as inactive or inconclusive.

Glutathione peroxidase 1 (Homo sapiens), sequence (P07203 whole entry, looked up): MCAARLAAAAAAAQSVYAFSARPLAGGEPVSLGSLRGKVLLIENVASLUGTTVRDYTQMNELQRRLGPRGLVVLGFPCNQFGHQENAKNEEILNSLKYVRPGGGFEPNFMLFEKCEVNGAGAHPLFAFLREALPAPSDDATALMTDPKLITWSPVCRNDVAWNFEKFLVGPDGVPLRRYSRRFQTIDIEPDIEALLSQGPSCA
Phospholipid hydroperoxide glutathione peroxidase GPX4 (Homo sapiens), sequence (P36969 whole entry, looked up): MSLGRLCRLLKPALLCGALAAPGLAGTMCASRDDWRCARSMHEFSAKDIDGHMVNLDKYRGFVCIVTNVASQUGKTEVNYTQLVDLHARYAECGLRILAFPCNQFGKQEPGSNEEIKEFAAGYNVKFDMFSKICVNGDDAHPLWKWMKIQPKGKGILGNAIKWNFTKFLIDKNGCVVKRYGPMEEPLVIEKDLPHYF

Consider `CCN(CC)C(=O)/C(C#N)=C/c1cc(O)c(O)c([N+](=O)[O-])c1`, for which the Potency entry in test [1] and in test [2] was “inactive” in each case.

For the molecule `NC(CO)(CO)CO`, the Potency result in test [1] and in test [2] was “inactive” in each case.

Take `NCCC(O)(P(=O)(O)O)P(=O)(O)O`: the Potency result in test [1] and in test [2] was “inactive” in each case.

Take `CC(C)COC(=O)c1ccc(N)cc1`: the Potency entry in test [1] and in test [2] was “inactive” each time.

Consider `CC1(C)OC[C@@H](COC(=O)CCc2ccc(OC[C@@H](O)CNCCNC(=O)N3CCOCC3)cc2)O1`, for which the Potency result in test [1] and in test [2] was “inactive” in each case.

Take `Oc1cc(O)c2c(c1)O[C@H](c1ccc(O)c(O)c1)[C@H](O)C2`: the Potency result in test [1] and in test [2] was “inactive” throughout.

With `CCC(=O)c1c(O)cc(O)cc1O`, the Potency entry in test [1] and in test [2] was “inactive” each time.

As for `CN1CCC[C@@H]1c1cccnc1`, the Potency result in test [1] and in test [2] was “inactive” in each case.

`CC(=O)c1ccc2c(c1)N(CCCN1CCC(CCO)CC1)c1ccccc1S2`: the Potency result in test [1] and in test [2] was “inactive” throughout.

Turning to `CNCC[C@@H](Oc1ccccc1C)c1ccccc1`, the Potency result in test [1] and in test [2] was “inactive” each time.

Take `O=C(OCC(O)CO)c1ccccc1Nc1ccnc2cc(Cl)ccc12` (centres undefined): the Potency result in test [1] and in test [2] was “inactive” in each case.

Turning to `CCCCOc1cc(C(=O)NCCN(CC)CC)c2ccccc2n1`, the Potency result in test [1] and in test [2] was “inactive” throughout.

For the molecule `CN(C)CC/C=C1\c2ccccc2Sc2ccc(Cl)cc21`, the Potency entry in test [1] and in test [2] was “inactive” each time.

Regarding `CC(C)NC[C@@H](O)COc1cccc2ccccc12`, the Potency result in test [1] and in test [2] was “inactive” in each case.

For `CC1=C(C(=O)OC(C)C)C(c2cccc([N+](=O)[O-])c2)C(C(=O)OC2CN(C(c3ccccc3)c3ccccc3)C2)=C(N)N1` (centres undefined), the Potency entry in test [1] and in test [2] was “inactive” each time.

In the case of `Oc1ccc(Cl)c2cccnc12`, the Potency result in test [1] and in test [2] was “inactive” throughout.

As for `CC1(C)O[C@@H]2C[C@H]3[C@@H]4CCC5=CC(=O)CC[C@]5(C)[C@@]4(F)[C@@H](O)C[C@]3(C)[C@]2(C(=O)CCl)O1`, the Potency entry in test [1] and in test [2] was “inactive” each time.

For `CCOC(=O)c1cccc(N)c1`, the Potency result in test [1] and in test [2] was “inactive” each time.

As to `CC(C)(C(=O)c1cccnc1)c1cccnc1`, the Potency result in test [1] and in test [2] was “inactive” in each case.

Turning to `COc1cccc2c1C(=O)c1c(O)c3c(c(O)c1C2=O)C[C@@](O)(C(C)=O)C[C@@H]3O[C@H]1C[C@H](N)[C@H](O)[C@H](C)O1`, the Potency in test [3] was 174 nM (active).

With `CCCN1CCCC[C@H]1C(=O)Nc1c(C)cccc1C`, the Potency result in test [2] is “inactive”.

Consider `CC(=O)OCC(=O)[C@@]1(O)CC[C@H]2[C@@H]3CCC4=CC(=O)C=C[C@]4(C)[C@H]3[C@@H](O)C[C@@]21C`, for which the Potency entry in test [2], in test [5] and in test [6] was “inactive” each time. For the same molecule, in test [4], the result was inactive. Besides, the results for the Z-AUC in test [3], in test [3] (setting [7]) and in test [3] (measured here: PEO4 Z-AUC) were -0.27 (inactive), 1.1 and 0.219, respectively.

Take `Nc1ccn([C@@H]2O[C@H](CO)[C@@H](O)C2(F)F)c(=O)n1`: the Potency result in test [2], in test [5] and in test [6] was “inactive” each time. Further, the outcome in test [4] was inactive. Further, the Potency in test [3] is 7.8 nM (active). Further, the Z-AUC in test [3] (setting [7]) is -3.27; in test [3] (measured here: PEO4 Z-AUC), -1.86.

Turning to `COc1cccc(OC)c1C(=O)N[C@@H]1C(=O)N2[C@@H]1SC(C)(C)[C@@H]2C(=O)O`, the Potency entry in test [2], in test [5] and in test [6] was “inactive” throughout. For the same molecule, the molecule was called inactive in test [4].

On to `CC(=O)Oc1ccc2c(c1)CC[C@@H]1[C@@H]2CC[C@]2(C)[C@@H](O)CC[C@@H]12`, for which the Potency entry in test [2] is “inactive”.
